MARV entry inh = inhibitors of Marburg virus binding or entry into cells; Marburg virus pseudotype entry/binding inhibition, cell-based; Potency, µM (top dose mostly 49.2 µM), most hits filed as inhibitors; 6.5% of 18,000 active
Lassa entry = inhibitors of Lassa virus binding or entry into cells; 4.1% of 18,000 active; Lassa virus pseudotyped entry inhibition, cell-based qHTS; Potency, µM (titrated, usually from 49.2 µM), usual class: inhibitors
A number is an active result; ! = not confirmed by another sample; [ ] = another dose, or the depositor's remark. Hits are enriched below; roughly 8.6% of the tested compounds scored in any of these assays. Calls come from the whole dose curve; tested in HEK293 cells.

`CC(C)[C@@H](OCc1ccccc1)[C@H](C)C=NOC[C@@H](O)COCc1ccco1` gave MARV entry inh inactive[8.59 µM] and Lassa entry inactive[8.59 µM].
Screening COC(=O)[C@H](C(C)C)N(Cc1cc(OC)cc(OC)c1)S(=O)(=O)CCl returned MARV entry inh inactive.
Screening C[C@@H]1[C@@H](c2ccccc2)Oc2c(Cl)cccc2S(=O)(=O)N1Cc1ccc(F)cc1F returned MARV entry inh inactive and Lassa entry inactive.
Screening O=C(NCC1(N2CCCCC2)CCCCC1)c1ccc(-n2cc(NC(=O)c3cccnc3)cn2)cc1 returned MARV entry inh 4µM and Lassa entry inactive.
CC(C)CC1C(=O)N2CCCC2C2(O)O[C@@](NC(=O)C3C=C4c5cccc6[nH]c(Br)c(c56)CC4N(C)C3)(C(C)C)C(=O)N12 (stereo partly specified) was read as MARV entry inh 10µM and Lassa entry inconclusive.
Screening C=CC[C@@](C(C)=O)(C(=O)OC)[C@@H](NC(=O)OC(C)(C)C)c1ccccc1 returned MARV entry inh inactive[8.59 µM] and Lassa entry inactive[8.59 µM].
Screening COc1cc2c(cc1OC)-c1cc(=Nc3c(C)cc(C)cc3C)n(C)c(=O)n1CC2 returned MARV entry inh 12.6µM and Lassa entry 11.2µM.
For COc1ccccc1CNc1ncnc2ccc(-c3ccccc3CN(C)C)cc12 the results were MARV entry inh 20µM and Lassa entry inactive.
`CO[C@H](C1CCCCC1)[C@H](C)C=CCC(=O)OCCCc1ccccc1` gave MARV entry inh inactive[8.59 µM].
Screening Fc1ccc(C(OCCN2CCN(C/C=C/c3ccccc3)CC2)c2ccc(F)cc2)cc1 returned MARV entry inh 8.9µM and Lassa entry 16µM.
Screening C=CC(=O)Nc1cc2c(Nc3ccc(F)c(Cl)c3)ncnc2cc1OCCCN1CCOCC1 returned MARV entry inh 7.1µM and Lassa entry inconclusive.
Screening C[C@]12C[C@@](C)(C=C1C=Cc1ccc(F)cc1)C(=O)C[C@H]2c1ccc(F)cc1 returned MARV entry inh inactive[8.59 µM].
For COC(=O)c1ccc(CN2C(=O)[C@]3(OCCC=C[C@@H]3C)c3c(Br)cccc32)cc1 the results were MARV entry inh inactive[8.59 µM] and Lassa entry inactive[8.59 µM].
Screening COc1ccc2c(c1)-c1nc(-n3ncc(C(=O)N(C)CC4CCCN(C)C4)c3C)ncc1CC2 (stereo unspecified) returned MARV entry inh inconclusive and Lassa entry inactive.
CO/N=C(\C(=O)N[C@@H]1C(=O)N2C(C(=O)O)=C(CSc3nc(C)c(CC(=O)O)s3)CS[C@H]12)c1csc(N)n1 was read as MARV entry inh inactive and Lassa entry inactive.
`CC1(C)CC(=O)C2=C(C1)O[C@@]1(CCCCN3C(=O)c4ccccc4C3=O)Cc3ccccc3[C@H]2O1` gave MARV entry inh inactive[8.59 µM] and Lassa entry inactive[8.59 µM].
CN(C)Cc1ccccc1-c1cncnc1NCc1ccccc1 was read as MARV entry inh inactive and Lassa entry inactive.
For COC(=O)c1csc(C(=O)c2c[nH]c3ccccc23)n1 the results were MARV entry inh inactive and Lassa entry inactive.
`CC(C)C(=O)N[C@@H]1CCCN1C(=O)C=Cc1ccccc1` gave MARV entry inh inactive[8.59 µM].
O=S1(=O)CC(N2CC=CC2)CN1CCc1ccccc1 (stereo unspecified) was read as MARV entry inh inactive and Lassa entry inactive.
`COC(=O)/C=C\C(=O)N[C@@H]1CC[C@@]2(O)[C@H]3Cc4ccc(O)c5c4[C@@]2(CCN3CC2CC2)[C@@H]1O5` gave MARV entry inh 28µM and Lassa entry inconclusive.
For Cn1cnc2c(F)c(Nc3ccc(Br)cc3Cl)c(C(=O)NOCCO)cc21 the results were MARV entry inh inactive and Lassa entry inactive.
Screening COC[C@H]1O[C@H](c2ccccc2)C=C[C@H]1OCC=C(C)C returned MARV entry inh inactive[8.59 µM] and Lassa entry inactive[8.59 µM].
Screening CCOc1ccc(C(=O)OCCN(CC)CC)cc1 returned MARV entry inh inactive and Lassa entry inactive.
Screening COc1cccc([C@@H]2Oc3ccc(OC)cc3C(=O)[C@@H]2OC(=O)N[C@H]2CCCc3ccccc32)c1 returned MARV entry inh inactive[8.59 µM] and Lassa entry inactive[8.59 µM].
`COc1cc2c(c(OC)c1)[C@H](C=Cc1ccccc1)[C@@H]([C@H](O)CO)OC2` gave MARV entry inh inactive[8.59 µM] and Lassa entry inactive[8.59 µM].
Screening COc1ccc(NC(=O)c2cc(OCCCN(C)C)nn2Cc2ccccc2)cc1 returned MARV entry inh 8.91µM and Lassa entry inconclusive.
`Fc1ccc(-c2ncn(CCCN3CCOCC3)c2-c2ccncc2)cc1` gave MARV entry inh inactive and Lassa entry inactive.
For O=C1[C@H]2[C@@H]3[C@@H](O)[C@H](O)CC(=NOCc4ccccc4)[C@@H]3CC[C@H]2C(=O)N1C[C@@H]1CCCO1 the results were MARV entry inh inactive[8.59 µM] and Lassa entry inactive[8.59 µM].
For COc1cc(=O)n2c(c1C(=O)NCc1ccco1)CCN(Cc1ccc(F)cc1Cl)CC2 the results were MARV entry inh inactive and Lassa entry inactive.
`Cc1cc2c(c(=O)o1)[C@H]1O[C@](c3ccsc3)(Cc3ccccc31)O2` gave MARV entry inh inactive[8.59 µM] and Lassa entry inactive[8.59 µM].
C[C@H]1CCC[C@H](O)CCCCCc2cc(O)cc(O)c2C(=O)O1 was read as MARV entry inh inactive and Lassa entry inactive.
`O[C@H]1[C@H]2c3cc4c(cc3CN3CCC(=C[C@@H]1O)[C@H]23)OCO4` gave MARV entry inh inactive and Lassa entry inactive.
For CCN1C(=O)[C@@H]2[C@H]3[C@H](O)[C@H](O)CC(=NOCC[C@@H]4C=C[C@H](OC(C)=O)[C@@H](COC(C)=O)O4)[C@@H]3CC[C@H]2C1=O the results were MARV entry inh inactive[8.59 µM] and Lassa entry inactive[8.59 µM].
For CCCC1O[C@@H]2C[C@H]3[C@@H]4CCC5=CC(=O)C=C[C@]5(C)[C@H]4[C@@H](O)C[C@]3(C)[C@]2(C(=O)CO)O1 (stereo partly specified) the results were MARV entry inh inactive and Lassa entry inactive.
Screening CN1C2CCC1CC(OC(=O)C1CCC(C(=O)OC3CC4CCC(C3)N4C)(c3ccccc3)c3ccccc31)C2 (stereo unspecified) returned MARV entry inh 6.3µM and Lassa entry inconclusive.
For CC(C)(C)C1(O)CCN2CC3c4ccccc4CCc4cccc(c43)C2C1 (stereo unspecified) the results were MARV entry inh 28µM and Lassa entry inconclusive.
Screening COc1cc(C/C=C/c2ccccc2)c(OC)cc1O returned MARV entry inh inactive and Lassa entry inactive.
For Clc1ccc(-c2nn3ncccc3c2-c2ccnc(Nc3ccccc3)n2)cc1 the results were MARV entry inh 6.3µM.
Screening NS(=O)(=O)c1ccc(N=Nc2c(O)[nH]c3ccc(C(=O)NCCCn4ccnc4)cc23)cc1 returned MARV entry inh inactive and Lassa entry inconclusive.
Screening CC1=C[C@@H](C)OC2(C1)C(=O)N(CC1CC1)c1cccc(Br)c12 (stereo partly specified) returned MARV entry inh inactive[8.59 µM] and Lassa entry inactive[8.59 µM].
CN(C)CCc1cc2c(c3c1ccc1ccccc13)OCO2 was read as MARV entry inh 13µM and Lassa entry inconclusive.
Screening COc1cccc2c1[C@H](C=Cc1ccccc1)[C@@H]([C@H](O)CN=[N+]=[N-])OC2 returned MARV entry inh inactive[8.59 µM] and Lassa entry inactive[8.59 µM].
